# From PubChem BioAssay
# HT1080 IDH1KD tx – qHTS for induction of synthetic lethality in tumor cells producing 2HG: qHTS for the HT-1080-IDH1KD cell line | HT-1080 IDH1 knockdown viability, ATP luminescence, 48 h | Potency, µM (titrated, usually from 46.1 µM), without a hit: at the top dose activity, negative = toxicity, hits mostly cytotoxic | 360,000 tested, 2% active;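 further: potency means the concentration at half of the fitted maximal effect; 0% = DMSO wells and -100% = cell-free medium wells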
#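 Using the IDH1-knockdown HT-1080 line run in the same batch and compound series as the NT line, viability after 48 h at 37 °C was determined by CellTiter-Glo luminescence and expressed as % activity.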
# DT40 TDP1 no CPT – qHTS for Inhibitors of human tyrosyl-DNA phosphodiesterase 1 (TDP1): qHTS in cells in absence of CPT; Potency, µM (doses to about 46.2 µM), for inactives: at the highest dose activity change, negative = growth inhibition, hits mostly inhibitors; 420,000 tested, 15% active; AID 686978, 2013; DT40 Tdp1-/- hTDP1 cells, no CPT, ATP luminescence, 48 h; further: potency means the concentration at half of the fitted maximal effect; nearly all actives have a fitted effect of over 55% in size
#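 Growth of hTDP1-complemented DT40 Tdp1-knockout cells is measured by ATP luminescence after at least 48 hr compound exposure at 37 °C, with DMSO substituting for the 20 nM CPT used in the parallel screen.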
# IL-1B inflam inh – qHTS for Inhibitors of Inflammasome Signaling: IL-1-beta AlphaLISA Primary Screen. 360,000 tested, 4.7% active. AID 743279, 2014. THP-1 LPS/ATP IL-1B secretion, AlphaLISA, 16 h; active compounds read low. activity change, % at 57.5 µM; in the data active means activity change below about -50%; inconclusive means mostly about -30% to -49%
#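 THP-1 cells pretreated 1 hr with compounds (up to 57.5 uM final), then stimulated with LPS (250 ng/mL final) plus ATP (1.25 mM final); secreted IL-1B measured by AlphaLISA after 16 hr, decreased signal indicating inhibition.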
# TDP1 cell CPT – qHTS for Inhibitors of human tyrosyl-DNA phosphodiesterase 1 (TDP1): qHTS in cells in presence of CPT | chicken DT40 Tdp1-/-;hTDP1 cells + 20 nM CPT, ATP luminescence, 48 h | Potency, µM (highest dose often 46.2 µM), inactives show at the highest dose activity change, negative = growth inhibition, most hits filed as inhibitors | AID 686979, 2013 | 420,000 tested, 12% active; further: potency means the concentration at half of the fitted maximal effect; nearly all actives have a fitted effect of over 55% in size
#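 Cell growth measured by CellTiter-Glo luminescence after a minimum 48 h, 37 C compound exposure with 20 nM CPT in Tdp1-knockout DT40 cells stably expressing hTDP1, seeded 400/well; qHTS titration format.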
# HT1080-NT tox – qHTS for induction of synthetic lethality in tumor cells producing 2HG: qHTS for the HT-1080-NT fibrosarcoma cell line; HT-1080-NT fibrosarcoma viability, CellTiter-Glo ATP luminescence, 48 h; Potency, µM (highest dose often 46.1 µM), for the others: top-dose activity, negative = less viability, hits mostly cytotoxic; 360,000 tested, 1.6% active; AID 686970, 2013;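 further: NT is the 2HG producing partner of a matched IDH1 knockdown line; potency means the concentration at half of the fitted maximal effect; 0% = DMSO-treated cells and -100% = media-only wells without cells; nearly all actives have a fitted effect of over 55% in size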
#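 HT-1080-NT; 750 cells/well; 5% FBS RPMI; 48 h compound, 37 degrees C; CellTiter-Glo luminescence; curve fitting and curve-class assignment.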
# * hit, by the source's call; u = inconclusive; x = no result given; ! = not confirmed by another sample; [ ] = another dose, or the depositor's remark. This is a sample that favours compounds with a hit; in the whole collection about 19% have one here. Unless noted, the call rests on the fitted dose curve; in most records, active means well fitted curve in the direction sought with a large enough effect; inconclusive means small, poorly fitted or top-dose-only effect, or another doubt; inactive means no such curve, though single readings can be large; an effect the other way counts as inactive or inconclusive. Unless noted, on the % scale 0 is the no-effect control and ±100 the full control effect.
SMILES,HT1080 IDH1KD tx,DT40 TDP1 no CPT,IL-1B inflam inh,TDP1 cell CPT,HT1080-NT tox
COC1c2ccccc2C(=O)N1Cc1ccc(F)cc1 (stereo not drawn),-0.9%,u,-8.6,-6.8%,-13.7%
O=C(Cc1nc2ccccc2[nH]1)c1cccc([N+](=O)[O-])c1,-7.4%,3.66µM*,0.0,2.91µM*,1.5%
Cc1nc2ccc(NC(=O)c3ccc([N+](=O)[O-])cc3)cc2[nH]1,u,16.4µM*,3.2,u,19.0%
CN(C)c1ccc(-c2[nH][nH]c(=O)c2NC(=O)c2ccccn2)cc1,20.6µM*,u,-7.5,u,u
CC(C)C(=O)NNC(=O)c1ccccn1,-3.7%,u,0.0,u,1.8%
COc1ccc(-n2ccc(=O)c(C(=O)O)n2)cc1,12.9%,18.7%,5.9,-4.3%,3.7%
CC(=O)c1c(C)oc2ccc(NS(=O)(=O)c3ccc(F)cc3C)cc12,3.1%,18.4µM*,7.3,23.1µM*,-5.5%
CCCCOc1cccc(C(=O)N(Cc2cccs2)C2CCS(=O)(=O)C2)c1 (stereo not drawn),-2.1%,u,-5.7,u,0.8%
O=c1[nH]c(SCc2nc3ccccc3c(=O)n2-c2ccccc2)nc2ccccc12,u,u,13.7,11.6µM*,u
Cc1ccc(C(=O)C2C(=O)c3ccccc3C2=O)cc1,0.0%,-23.1%,21.1,u,-13.4%
NC(Cc1ccc(F)cc1)c1csc(Nc2ccc(S(N)(=O)=O)cc2)n1 (stereo not drawn),-20.0%,u,-14.6,u,u
NC(=O)c1ccccc1NCC(=O)c1ccc(F)cc1,-28.9%,-21.4%,39.5,-27.6%,u
NCCCCCCNS(=O)(=O)c1ccc2c(Cl)cccc2c1,x,11.2µM*,x,13.3µM*,x
Cc1ccc(NC(=O)C2CCN(c3nnc(C)c4c(C)n(-c5ccccc5)nc34)CC2)cc1Cl,x,u,x,-1.6%,x
CC1(C)CC(=O)C(N=Nc2cc3c(cc2[N+](=O)[O-])OCCO3)=C(O)C1,6.2%,u,46.6,0.8%,3.3%
Cc1cc(C)n(CC(C)NC(=O)c2cc(COc3ccc(F)c(F)c3)on2)n1 (stereo not drawn),0.0%,16.4µM*,-6.9,u,3.0%
CS(=O)(=O)N1CCN(CCN2C(=O)c3cccc4cccc(c34)C2=O)CC1,27.3%,u,-12.4,-9.0%,25.1%
O=c1c2[nH]c3ccc(F)cc3c2nc2n1CCCS2,-5.5%,-15.6%,-4.0,-5.0%,13.9%
O=C(NCc1ccc2c(c1)CCN2C(=O)c1ccc(F)cc1)c1cc2ccccc2[nH]1,x,u,x,16.4µM*,x
CCN(CC)c1ccc(-c2nnc(SCC(=O)Nc3ccccc3C#N)n2-c2ccccc2)cc1,-22.9%,18.4µM*,-3.9,18.4µM*,-23.2%
COc1ccc(-c2nc(-c3ccccn3)nc(N3CCN(C)CC3)c2C#N)cc1,-8.8%,0.8%,u,-2.4%,-15.4%
Nc1ncnc2c1ccn2[C@H]1CN(Cc2ccc(Cl)cc2)C[C@@H](CO)O1,-8.3%,13µM*,51.1,16.4µM*,1.9%
CCCS(=O)(=O)NC(=O)C1(C)CCN(C(=O)c2ccc(OC)cc2)C1 (stereo not drawn),0.0%,-9.4%,12.2,-19.3%,17.3%
CCOC(=O)N1CCN(S(=O)(=O)c2cc(C)c(C)cc2C)CC1,-13.3%,u,-3.6,u,-1.8%
COc1ccc(NC(=O)CN(C)C(=O)/C=C/c2cn(-c3ccccc3)nc2-c2cccs2)cc1,-8.1%,18.4µM*,2.8,u,-1.2%
SMILES,HT1080 IDH1KD tx,DT40 TDP1 no CPT,IL-1B inflam inh,TDP1 cell CPT,HT1080-NT tox
CCCN(Cc1cccs1)C(=O)Nc1cc(C)ccc1OC,x,16.4µM*,x,u,x
Cc1ccc(CNC(=O)Cn2c(=O)n(-c3ccc(Cl)cc3)c(=O)c3c(C)c(C)sc32)cc1,x,-4.1%,x,-7.8%,x
COC(=O)c1ccc(NC(=O)[C@H](C)NC(N)=O)cc1,-11.3%,12.1%,-14.5,3.5%,-11.3%
COc1ccc(Nc2ncnc3c2c(-c2ccccc2)cn3-c2ccc(C)c(Cl)c2)cc1OC,x,-12.0%,x,-2.1%,x
COc1cc(Cl)c(C)cc1NC(=O)c1sc2nc3n(c(=O)c2c1C)CCCCC3,x,-5.7%,x,7.8%,x
COc1ccc(NC(=O)c2ccc(S(=O)(=O)N3CCCCCC3)cc2)c(OC)c1,0.9%,13µM*,-11.0,-27.0%,-10.2%
COC(=O)N1C(=O)[C@](c2ccc(Cl)cc2)(C(C)C)N1C(=O)OC,-12.5%,23.1µM*,x,13µM*,-24.3%
Cc1cc(N2CCOCC2)nc2ccccc12,-0.1%,4.5%,1.7,-1.9%,9.4%
O=[N+]([O-])c1cncc([N+](=O)[O-])c1Nc1ccccc1Cl,-0.6%,23.1µM*,-21.3,18.4µM*,-0.7%
CCc1nnc(NC(=O)CSCc2cc(=O)c3ccc(C)cc3[nH]2)s1,x,-2.0%,x,-0.6%,x
CC(OC(=O)c1cccnc1Cl)C(=O)Nc1ccc2c(c1)OCO2 (stereo not drawn),0.3%,20.6µM*,12.5,u,0.5%
COc1ccc(OC)c(C(=O)N(Cc2cc3cccc(C)c3nc2N2CCC(O)CC2)C2CC2)c1,x,u,x,3.9%[9.04 µM],x
CCOc1ccc(C(=O)CCC(=O)N2CCN(c3ncccn3)CC2)cc1,21.7%,-15.9%,1.0,6.7%,13.7%
CC(C)c1nnc(SCC(=O)NC2CCCCC2)n1C,6.8%,10.8%,6.6,14.1%,12.4%
COc1ccc(C(=O)CSc2nc(C(C)(C)C)nc3ccccc23)cc1,-15.0%,20.6µM*,4.0,u,-22.8%
O=C(O)c1cc(=O)c2ccccc2[nH]1,-4.6%,-11.8%,21.7,0.058µM*!,-2.8%
N#CCc1nn2c3c(cnc2c1C#N)C(=O)CCC3,-11.7%,-22.4%,15.4,-4.7%,-0.4%
C=CCn1c(=O)c(C(=O)Nc2ccc(C)cn2)c(O)c2ccccc21,11.1%,18.4µM*,43.0,u,5.0%
OC1C=CSc2nc3ccccc3n21 (stereo not drawn),-16.8%,14.6µM*,u,13µM*,-6.6%
